# Screening data as filed in PubChem.
# tim10-1 inh – growth inhibitors of tim10-1 mutant yeast, primary screen, luminescence, uHTS; S. cerevisiae tim10-1 ts strain growth, BacTiter-Glo, 24 h; inhibition, % at 20 µM; 2.2% of 330,000 active;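 active means inhibition of at least 40%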;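 further: mutant grown at 25 °C; 0% = DMSO wells with yeast and 100% = wells holding no yeast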
# TIM10 inh – growth inhibitors of isogenic TIM10 control yeast, primary screen, counter-screen for tim10-1 yeast inhibitor project, luminescence, uHTS; S. cerevisiae TIM10 strain growth, BacTiter-Glo luminescence, 24 h; inhibition, % at 10 µM; 1.4% of 330,000 active; AID 463195, 2010;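 active means inhibition of 40% or more at the single tested concentration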;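 further: wild-type TIM10 isogenic control strain grown at permissive 25 °C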
# PfHsp90 set2 – growth inhibition of PfHsp90-expressing yeast, primary screen, antimalarial PfHsp90 inhibitor project, S. cerevisiae, BacTiter-Glo luminescence, single point, set 2. BacTiter-Glo ATP, 48 h; yeast lacking PDR1 and PDR3 efflux regulators. inhibition, % at 9.4 µM. 0.32% of 310,000 active. AID 504621, 2011;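 active means every replicate shows inhibition above about 80%, whatever the replicate mean, limit read from the data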;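 further: 0% = DMSO neutral controls and 100% = 20 µM radicicol positive controls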
# Beta2AR agonist – beta2AR agonists driving receptor internalization, primary screen, cell-based, FAP fluorogen, flow cytometry; Beta-2 adrenergic receptor (Homo sapiens), P07550; Am2.2-beta2AR cells; response, % (no concentration beside the values); 0.43% of 340,000 active;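 active means response above a set limit, near 3 SD of response in nonfluorescent compounds, cut at about 42% in these data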
# Target sequence (P07550 whole entry, looked up): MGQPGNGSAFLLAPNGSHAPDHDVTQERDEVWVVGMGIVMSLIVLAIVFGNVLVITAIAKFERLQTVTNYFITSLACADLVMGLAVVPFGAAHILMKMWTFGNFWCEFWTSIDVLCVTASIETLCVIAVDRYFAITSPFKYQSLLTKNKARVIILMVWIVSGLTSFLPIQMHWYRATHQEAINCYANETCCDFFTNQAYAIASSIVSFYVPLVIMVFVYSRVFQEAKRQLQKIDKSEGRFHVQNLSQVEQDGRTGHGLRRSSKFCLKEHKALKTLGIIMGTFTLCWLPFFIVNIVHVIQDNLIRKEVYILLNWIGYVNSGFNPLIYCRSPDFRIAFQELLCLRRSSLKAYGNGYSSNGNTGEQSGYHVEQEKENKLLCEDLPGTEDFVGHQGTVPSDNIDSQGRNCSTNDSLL
# tim23-1 inh – growth inhibitors of tim23-1 mutant yeast, primary screen, luminescence, uHTS | 1.3% of 330,000 active | S. cerevisiae tim23-1 growth, BacTiter-Glo luminescence, 24 h | inhibition, % at 20 µM;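 active means growth inhibition of the mutant yeast at or above 50%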;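 further: temperature-sensitive mutant grown at 25 °C; plate controls were DMSO-treated mutant yeast for no effect and medium wells lacking yeast for full effect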
# tim10 confirm – growth inhibitors of wild-type TIM10 yeast, confirmation, counter-screen for tim10-1 synthetic lethality project, single concentration, luminescence, S. cerevisiae. shares compounds with TIM10 inh. inhibition, % at 10 µM. S. cerevisiae tim10 strain growth, BacTiter-Glo luminescence, 24 h. 63% of 4,600 active;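 active means inhibition of yeast growth at or above a set limit in either of two replicates at 10 µM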;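 further: this counterscreen used the strain with wild-type TIM10; 0% = yeast with DMSO and 100% = medium wells lacking yeast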
# tim23-1 conf – tim23-1 mutant yeast growth inhibitors, confirmation, luminescence, single concentration. 83% of 4,400 active. shares compounds with tim23-1 inh. S. cerevisiae tim23-1 growth, BacTiter-Glo luminescence, 24 h. AID 463218, 2010. inhibition, % at 20 µM;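 active means inhibition above about 39% in either of two replicate wells at 20 µM, limit read from the data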;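 further: temperature-sensitive tim23-1 mutant grown at 25 °C; 0% = DMSO wells with yeast and 100% = medium wells without yeast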
# * marks the source's active call; other numbers are inactive results; x = not tested or not shown. In the library only some 3.8% were active in any assay of this set; here they are far more common.
SMILES,tim10-1 inh,TIM10 inh,PfHsp90 set2,Beta2AR agonist,tim23-1 inh,tim10 confirm,others
O=C(Nc1cc2nn(-c3ccccc3)nc2cc1Cl)c1ccco1,-2,-2,-4,-1,-9,x,
N#CC(OC(=O)c1ccccc1)c1cccc([N+](=O)[O-])c1 (centres undefined),x,x,-29,5,x,x,
O=C(CN(c1cc(Cl)ccc1Cl)S(=O)(=O)c1ccccc1)N1CCOCC1,17,11,-16,-2,17,x,
Cc1ccc([N+](=O)[O-])cc1N=Nc1c(C)[nH]n(C(N)=S)c1=O,30,43*,1,3,27,34*,
Cn1ncc2c(O/N=C(\N)c3ccc(C(C)(C)C)cc3)ncnc21,27,79*,-34,49*,55*,84*,tim23-1 conf=24
O=C(Cc1ccccc1)c1ccc(O)cc1O,x,x,4,2,x,x,
O=[N+]([O-])c1ccccc1Nc1cccc(F)c1,x,x,-10,-17,x,x,
COc1ccc(N2CCN(c3ccc4nnc(CCC(=O)Nc5ccc(C)cc5)n4n3)CC2)cc1,19,-4,-6,22,20,x,
Cc1ccc(O)c(-c2cc(C(F)(F)C(F)F)[nH]n2)c1,24,33,0,-9,28,x,
COc1ccc(-c2cn[nH]c2-c2ccc(OCc3ccc(F)cc3)cc2O)cc1OC,31,40*,8,1,22,34*,
CC(OC(=O)CC1Sc2ccccc2NC1=O)C(=O)N(C)Cc1ccccc1 (centres undefined),x,x,-3,3,x,x,
Cc1ccccc1OCC(=O)O/N=C(\N)Cc1ccc(Cl)cc1,19,84*,3,2,82*,79*,tim23-1 conf=60*
CCOC(=O)c1sc(=NC(=O)c2ccccc2)n(C)c1C,24,71*,7,-3,54*,62*,tim23-1 conf=74*
CCn1ncc(S(=O)(=O)NCc2ccccc2Cl)c1C,12,5,1,-5,15,x,
Cc1cc([N+](=O)[O-])cc(/C=N\NC(=O)C2COc3ccccc3O2)c1O (centres undefined),14,45*,-16,-3,67*,36*,tim23-1 conf=70*
CCc1ccccc1NC(=S)N(Cc1ccco1)C(C)c1cccs1 (centres undefined),21,81*,-3,13,32,23,
O=C(CSc1ccc(-c2ccccc2)nn1)Nc1ccc2c(c1)OCCO2,36,56*,-26,-6,55*,58*,tim23-1 conf=79*
O=C1NC(=O)C(c2ccccc2)N1 (centres undefined),x,x,x,-3,x,x,
C/C(=N/OC(=O)c1c(-c2ccccc2Cl)noc1C)c1cnccn1,33,4,-3,-8,2,x,
Cc1ncc(CC(=O)n2cc(C(=O)c3cc(F)ccc3O)cn2)s1,13,21,13,0,22,x,
O=C(O)c1ccccc1N=Nc1ccc(O)cc1,7,2,-13,-1,11,x,
O=C(Nc1ccc2c(c1)Cc1ccccc1-2)c1cc2ccccc2o1,-13,0,6,5,-6,x,
N/C(=N\OC(=O)c1cccc(F)c1)c1ccccn1,2,16,45,-8,16,x,
O=C(Nc1nc2ccccc2s1)C1c2ccccc2Oc2ccccc21,36,45*,-41,6,51*,46*,tim23-1 conf=58*
CN(C(=O)c1cccc(NC(=O)Cc2ccc(NC(=O)C3CCCN(C(=O)C4CCC4)C3)cc2)c1)C1CCCCC1 (centres undefined),x,x,-3,7,x,x,
SMILES,tim10-1 inh,TIM10 inh,PfHsp90 set2,Beta2AR agonist,tim23-1 inh,tim10 confirm,others
Cc1nn(CCCC(=O)NCCCN2CCN(C)CC2)c(=O)c2c1sc1ccccc12,-3,8,-31,-6,7,x,
Oc1c(Cl)cc(Cl)cc1C=Nc1ccc(N2CCOCC2)cc1,16,66*,-21,3,74*,18,tim23-1 conf=38*
O=C(O)c1ccc(Cn2cc(/C=C\[N+](=O)[O-])c3ccccc32)o1,-9,11,-7,1,8,x,
CC(C)c1ccc(CNCCCSc2ncccn2)cc1,12,-5,4,-6,19,x,
CC(=O)Nc1ccc(SCC(=O)c2cc(C)n(-c3ccccc3)c2C)cc1,35,48*,-28,-3,54*,44*,tim23-1 conf=53*
Cc1c(C(=O)N(CCc2ccccc2)Cc2ccccc2)cccc1[N+](=O)[O-],6,1,-8,-4,7,x,
O=Cc1cccn1Cc1ccccc1[N+](=O)[O-],7,5,5,11,-5,x,
COc1cccc(CN(C)C(=O)CN2C(=O)NC3(CCCc4ccccc43)C2=O)c1 (centres undefined),-8,-3,x,-16,-10,x,
O=C(Nc1cccc(Cl)c1)N1CCc2ccccc2C1,38,64*,-4,-1,65*,62*,tim23-1 conf=84*
O=C(Nc1cc(Cl)ccc1Cl)P(=O)(O)c1ccccc1,x,x,-14,-3,x,x,
CC(C)(C)c1ccc(C(=O)N/N=C/c2cccc(Cl)c2)cc1,37,63*,3,11,66*,52*,tim23-1 conf=77*
Oc1cc(OCc2ccccc2)ccc1-c1[nH]ncc1-c1ccccc1,-25,50*,105*,4,30,46*,
COc1ccc(N=C(C)C2=C(O)c3ccccc3C2=O)cc1,35,62*,-20,9,58*,12,tim23-1 conf=68*
COC(=O)c1cccc(NC(=O)NC23CC4CC(CC(C4)C2)C3)c1,37,48*,-24,0,46,38*,
Cc1ccc2nc(-c3ccc4c(c3)OCCO4)cn2c1,34,74*,-6,14,51*,76*,tim23-1 conf=52*
CCn1c(CNc2ccc(Cl)cc2)nnc1SCC(=O)OC1CCCCC1,32,45*,20,11,20,-8,
CC(C)(C)N(Cc1ccc2c(c1)OCO2)C(=O)/C=C\S(=O)c1ccccc1 (centres undefined),x,x,-9,-3,x,x,
CCOc1ccc(OCCSc2ccc(S(=O)(=O)N3CCN(C)CC3)cn2)cc1,38,46*,-1,0,50,52*,
CCOc1ccc(-n2cnc3scc(-c4ccc(OC)c(OC)c4)c3c2=O)cc1,36,41*,x,0,27,16,
COc1ccc(Sc2cc(C(F)(F)F)nc(-c3ccccn3)n2)cc1,37,45*,-12,-14,34,31*,
